Potency, activity change, negative = inhibition and outcome data for 38 molecules are collected here from PubChem BioAssay (NCATS).

Results filed as inconclusive are left out. Entries that show only a call come without a potency. Activity calls are given as the source filed them. The call rests on the fitted dose curve; in most records, active means well fitted curve in the direction sought with a large enough effect; inconclusive means small, poorly fitted or top-dose-only effect, or another doubt; inactive means no such curve, though single readings can be large; an effect the other way counts as inactive or inconclusive.

Chain of Calcium and integrin-binding protein 1 (Homo sapiens) (Q99828 whole entry, looked up): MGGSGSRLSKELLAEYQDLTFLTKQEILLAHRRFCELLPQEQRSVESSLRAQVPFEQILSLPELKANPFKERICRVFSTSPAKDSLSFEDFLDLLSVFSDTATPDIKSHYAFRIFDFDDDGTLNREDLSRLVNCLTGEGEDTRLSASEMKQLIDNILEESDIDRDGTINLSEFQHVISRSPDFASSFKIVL

The subject of the first test is Zika virus NS2B-NS3 protease (linked construct). The test is described as follows: Primary screen NINDS Rhodamine qHTS for Zika virus inhibitors (AID 1347160). Further: nearly all actives have a fitted effect of over 55% in size. Particulars: purified NS2B-NS3 protease, Rhodamine110 substrate fluorescence; series mostly up to 57.1 µM. Summed up: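 Aprotinin served as in-plate control. Conditions: 25 nM linked NS2B-NS3, pH 8.0 Tris buffer, titrated compounds, 15 min preincubation and 15 min reaction with 1.5 microM Rhod110 substrate at room temperature.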
In general terms: In qHTS, concentration-response curves come from the screen itself.
For the molecule `COc1cc(N2CCOCC2)ccc1Nc1ncc(F)c(Nc2ccccc2NS(C)(=O)=O)n1`, the Potency entry is “inactive”.

On to `CC(=O)C1=C(O)C2c3c[nH]c4cccc(c34)CC2C(C)(C)N(C)C1=O` (stereo unspecified), for which the Potency result is “inactive”.

`CC(C)N(CCCNC(=O)Nc1ccc(C(C)(C)C)cc1)C[C@H]1O[C@@H](n2cc(Br)c3c(N)ncnc32)[C@H](O)[C@@H]1O`: the Potency result is “inactive”.

Take `O=C(c1ccc(F)c(F)c1Nc1ccc(I)cc1F)N1CC(O)(C2CCCCN2)C1` (stereo unspecified): the Potency result is “inactive”.

For the molecule `O=[N+]([O-])c1ccc(-[n+]2nc(-c3ccccc3)nn2-c2ccc(I)cc2)cc1`, the Potency result was “inactive”.

For `CC(=O)N[C@@H](CC(=O)O)C(=O)N[C@@H](CCC(=O)O)C(=O)N[C@H](C(=O)N[C@@H](CC(=O)O)C(=O)Nc1ccc2c(C)cc(=O)oc2c1)C(C)C`, the Potency result is “inactive”.

For `CC1CCCC(SCC(O)C(=O)O)CC(=O)c2c(O)cc(O)cc2CC(=O)O1` (stereo unspecified), the Potency entry was “inactive”.

In the case of `COc1ccccc1NC(=O)Nc1ccc2ccccc2c1`, the Potency result is “inactive”.

As for `CN1CCN(C(=O)c2ccc(Nc3nccc(-c4cccs4)n3)cc2Cl)CC1`, the Potency entry was “inactive”.

For the molecule `Cn1cc(-c2cnc3ccc4ccc(CS(=O)(=O)NCc5ccccn5)cc4c(=O)c3c2)cn1`, the Potency result is “inactive”.

On to `C=C1[C@@H](C2=CC(=O)OC2)CC[C@@]2(O)[C@@H]1CC1[C@H]2CC[C@@H]2C[C@@H](O[C@H]3O[C@@H](C)[C@@H](O[C@@H]4O[C@H](CO[C@@H]5O[C@H](CO)[C@@H](O)[C@H](O)[C@H]5O)[C@@H](O)[C@H](O)[C@H]4O)[C@H](OC)[C@H]3O)CC[C@]12C` (stereo partly specified), for which the Potency result is “inactive”.

Take `C=C(C)[C@@H]1CC[C@]2(C(=O)O)CC[C@]3(C)C(CCC4[C@@]5(C)C[C@@H](O)[C@H](O)C(C)(C)C5CC[C@]43C)C12` (stereo partly specified): the Potency result was “inactive”.

Take `CCN(CCCOc1ccc2c(Nc3cc(CC(=O)Nc4cccc(F)c4)[nH]n3)ncnc2c1)CCOP(=O)(O)O`: the Potency entry was “inactive”.

On to `CCS(=O)(=O)N(Cc1cccnc1)c1cccc(-c2ccc(C#N)cc2)c1`, for which the Potency entry is “inactive”.

Turning to `CC(C)CCC[C@@H](C)[C@H]1CC[C@H]2[C@@H]3CC=C4C[C@@H](OC(=O)NCCN(C)C)CC[C@]4(C)[C@H]3CC[C@]12C`, the Potency result is “inactive”.

In the case of `O=C(NNc1ccccc1)c1ccncc1`, the Potency result is “inactive”.

As to `C=C1[C@@H](C)[C@H]2[C@H](Cc3c[nH]c4ccccc34)NC(=O)[C@]23C(=O)/C=C/C(=O)[C@H](O)/C(C)=C\[C@@H](C)C/C=C/[C@H]3[C@@H]1O`, the Potency entry is “inactive”.

On to `CC(C)(C)c1ccc(CNC(=S)NCc2ccc(NS(C)(=O)=O)c(F)c2)cc1`, for which the Potency result is “inactive”.

With `CNCc1ccc(C)c(NC(=O)c2ccc(Nc3nc(-c4ccccc4)c4ccccc4n3)cc2)c1`, the Potency result was “inactive”.

For `CC1CCC(n2c3cnccc3c3cnc(Nc4ccc5c(n4)CCN(C(=O)CO)C5)nc32)CC1` (stereo unspecified), the Potency entry is “inactive”.

On to `C=CC(=O)Nc1cc(Nc2nccc(-c3cn(C)c4ccccc34)n2)c(OC)cc1N(C)CCN(C)C`, for which the Potency entry was “inactive”.

Consider `COc1cc2ncnc(Nc3ccc(Oc4ccccc4)cc3)c2cc1OC`, for which the Potency entry was “inactive”.

System in a further test: not listed separately
The test is described as follows: qHTS to identify inhibitors of the type 1 interferon - major histocompatibility complex class I in skeletal muscle: primary screen against the NCATS Mechanism Interrogation Plate v5.0 (MIPE) Libary (AID 1347411). Further: nearly all actives have a fitted effect of over 65% in size. Further: potency means the concentration at half of the fitted maximal effect. Particulars: iHSKM cells + IFN-b, HiBiT-tagged MHC-I luminescence, 24 h; series mostly up to 45.8 µM. The procedure, abridged:
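IFN-beta-driven (4 ng/ml) HLA-B-HiBit expression in CRISPR-tagged C25cl48 myoblasts; compounds 11-pt, 1:3, max 46 uM, 24 hr exposure; lytic NanoLuc complementation luminescence.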
For the molecule `Nc1ncnc2c1ncn2[C@@H]1O[C@H](CO)C[C@H]1O`, the Potency result was “inactive”.

With `COc1ccc(CNC(=O)Nc2ncc([N+](=O)[O-])s2)cc1`, the Potency is 18.6 µM (active).

Take `Cn1cc(-c2cnc3ccc4ccc(CS(=O)(=O)NCc5ccccn5)cc4c(=O)c3c2)cn1`: the Potency entry is “inactive”.

In the case of `CCN(CCCOc1ccc2c(Nc3cc(CC(=O)Nc4cccc(F)c4)[nH]n3)ncnc2c1)CCOP(=O)(O)O`, the Potency entry was “inactive”.

As to `O=C(NNc1ccccc1)c1ccncc1`, the Potency result was “inactive”.

`Cc1nc2ccc(C(=O)N3CCC4(CC3)CC(=O)c3c(cnn3C(C)C)C4)cc2[nH]1`: the Potency entry is “inactive”.

For the molecule `CNCc1ccc(C)c(NC(=O)c2ccc(Nc3nc(-c4ccccc4)c4ccccc4n3)cc2)c1`, the Potency was 33 µM (active).

Regarding `CC1CCC(n2c3cnccc3c3cnc(Nc4ccc5c(n4)CCN(C(=O)CO)C5)nc32)CC1` (stereo unspecified), the activity change, negative = inhibition is -18.6% [at 8.44 µM] (inactive).

As for `C=CC(=O)Nc1cc(Nc2nccc(-c3cn(C)c4ccccc34)n2)c(OC)cc1N(C)CCN(C)C`, the Potency was 8.29 µM (active).

The target of a further test is Calcium and integrin-binding protein 1 (Homo sapiens) (UniProt Q99828). Nature of the test: Primary qHTS for Identification of Calcium Integrin Binding Protein 1 (CIB1) Competitor (AID 1508620).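 Further: GST tagged CIB1 binding a fluorescein labelled alphaIIb integrin peptide tracer; top concentration of the series differs between compounds.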 Particulars: CIB1-GST / FITC-alphaIIb peptide fluorescence polarization; series mostly up to 114 µM. The procedure, abridged:
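Fluorescence polarization competition: GST-tagged CIB1 (1 uM final) preincubated with compound 15 min at room temperature, then FITC-labelled alphaIIb peptide (100 nM final) added. After 15 min at room temperature, polarization read at Ex 480/Em 540.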
In the case of `O=c1c(-n2ccnn2)c[nH]n1-c1cc(N2CCOCC2)ncn1`, the result was inactive.

For the molecule `Oc1ccc(Nc2nc(-c3ccc(Cl)cc3)cs2)cc1`, the result was inactive.

Turning to `OCC(Cc1ccccc1)Nc1nc(Oc2ccc3c(c2)CCC3)nc2c1ncn2Cc1ccc(-c2ccccc2)cc1` (stereo unspecified), the outcome was inactive.

Regarding `Cc1cc2nc(NCCCO)n(CC(=O)c3cc(C(C)(C)C)c(O)c(C(C)(C)C)c3)c2cc1C`, the result was inactive.

For the molecule `CC1(C)CC23[C@@H]4CC(=O)[C@@H]2COC(=O)[C@@H]3CC[C@H]41`, the result was inactive.

On to `CC[C@H](CO)Nc1nc(Nc2cccc(-c3ccccn3)c2)c2ncn(C(C)C)c2n1`, for which the outcome was inactive.

Turning to `Cc1ccccc1C(=O)Nc1ccc(C(=O)N2CCC[C@@H](O)c3cc(Cl)ccc32)c(C)c1`, the result was inactive.

With `CCCCn1c(-c2ccccc2)nc(-c2ccccc2)c1CN(Cc1ccc2c(c1)OCO2)Cc1ccc2c(c1)OCO2`, the result was inactive.

Take `CCOC(=O)c1cccc(CNc2ccc(N(C)C(=O)Nc3ccccc3)cc2)c1`: the outcome was inactive.

Regarding `CC1CCN(C(c2ccc(F)cc2)c2ccc(C(C)C(=O)O)cc2-c2ccc(C(F)(F)F)cc2)CC1` (stereo unspecified), the result was inactive.

Consider `OCC(CO)(CO)NCC(O)Cn1c2ccc(Cl)cc2c2cc(Cl)ccc21` (stereo unspecified), for which the result was inactive.

As to `COCCOCCOc1ccc(C2=N[C@@](C)(C(=O)O)CS2)c(O)c1`, the result was inactive.

For `C=C(C)C(=O)O[C@H]1[C@H]2C(=C)C(=O)O[C@@H]2C[C@@H](C)/C=C\C(=O)[C@](C)(O)[C@@H]1OC(C)=O`, the outcome was inactive.

Regarding `CC(=O)C1=C(O)C2c3c[nH]c4cccc(c34)CC2C(C)(C)N(C)C1=O` (stereo unspecified), the result was inactive.

`CC(C)N(CCCNC(=O)Nc1ccc(C(C)(C)C)cc1)C[C@H]1O[C@@H](n2cc(Br)c3c(N)ncnc32)[C@H](O)[C@@H]1O`: the outcome was inactive.

As for `O=C(c1ccc(F)c(F)c1Nc1ccc(I)cc1F)N1CC(O)(C2CCCCN2)C1` (stereo unspecified), the result was inactive.

Turning to `O=[N+]([O-])c1ccc(-[n+]2nc(-c3ccccc3)nn2-c2ccc(I)cc2)cc1`, the outcome was inactive.

As to `CC1CCCC(SCC(O)C(=O)O)CC(=O)c2c(O)cc(O)cc2CC(=O)O1` (stereo unspecified), the outcome was inactive.

Take `COc1ccccc1NC(=O)Nc1ccc2ccccc2c1`: the outcome was inactive.

As to `CN1CCN(C(=O)c2ccc(Nc3nccc(-c4cccs4)n3)cc2Cl)CC1`, the outcome was inactive.

Regarding `C=C(C)[C@@H]1CC[C@]2(C(=O)O)CC[C@]3(C)C(CCC4[C@@]5(C)C[C@@H](O)[C@H](O)C(C)(C)C5CC[C@]43C)C12` (stereo partly specified), the result was inactive.

Regarding `CCN(CCCOc1ccc2c(Nc3cc(CC(=O)Nc4cccc(F)c4)[nH]n3)ncnc2c1)CCOP(=O)(O)O`, the outcome was inactive.

For the molecule `CCS(=O)(=O)N(Cc1cccnc1)c1cccc(-c2ccc(C#N)cc2)c1`, the outcome was inactive.

`CC(C)CCC[C@@H](C)[C@H]1CC[C@H]2[C@@H]3CC=C4C[C@@H](OC(=O)NCCN(C)C)CC[C@]4(C)[C@H]3CC[C@]12C`: the result was inactive.

Turning to `O=C(NNc1ccccc1)c1ccncc1`, the outcome was inactive.

In the case of `Cc1nc2ccc(C(=O)N3CCC4(CC3)CC(=O)c3c(cnn3C(C)C)C4)cc2[nH]1`, the result was inactive.

`C=C1[C@@H](C)[C@H]2[C@H](Cc3c[nH]c4ccccc34)NC(=O)[C@]23C(=O)/C=C/C(=O)[C@H](O)/C(C)=C\[C@@H](C)C/C=C/[C@H]3[C@@H]1O`: the outcome was inactive.

On to `CNCc1ccc(C)c(NC(=O)c2ccc(Nc3nc(-c4ccccc4)c4ccccc4n3)cc2)c1`, for which the outcome was inactive.

In the case of `CC1CCC(n2c3cnccc3c3cnc(Nc4ccc5c(n4)CCN(C(=O)CO)C5)nc32)CC1` (stereo unspecified), the result was inactive.

Take `C=CC(=O)Nc1cc(Nc2nccc(-c3cn(C)c4ccccc34)n2)c(OC)cc1N(C)CCN(C)C`: the result was inactive.
